# Test system: HepG2
# Assay: GSK_TCMDC: Percent inhibition of human HepG2 cell line. Test compounds present at 10uM.
# Type: functional
row,Structure (SMILES),Inhibition [%]
1,CC(=O)Nc1cc(C(=O)Nc2cccc(-c3cccc(-c4nc5cccc(C)c5[nH]4)c3)c2)ccc1C,25
2,CCOC(=O)N/N=C/[C@H](CCc1ccccc1)NC(=O)[C@H](CC(C)C)NC(=O)c1cc2cccc(OC)c2o1,3
3,CC(=O)Nc1cccc(C(=O)Nc2cccc(-c3ccc(-c4nc5cc(F)ccc5[nH]4)cc3)c2)c1,60
4,CCN(CCO)CCCC(C)Nc1ccnc2cc(Cl)ccc12.O=S(=O)(O)O (stereo not given) [HYDROXYCHLOROQUINE SULFATE],3
5,CNC(=O)c1cc(Nc2nnc(-c3ccc(C)c(S(=O)(=O)NC4CCCCC4)c3)c3ccccc23)ccc1OC,0
6,COCCNCc1cccc(C#Cc2cc3ncnc(Nc4ccc(OCc5cccc(F)c5)c(Cl)c4)c3s2)n1,35
7,CC(C(=O)OCCOCn1cnc2c(=O)[nH]c(N)nc21)N(C)C(=O)OC(C)(C)C (stereo not given),28
8,O=C(O)C(F)(F)F.O=S(=O)(NCCN1CCCC1)c1ccc(-c2ccc(CNCc3ccc(F)cc3)cc2)cc1F,40
9,Cc1cc(CN2CCC(N3CC(c4ccccc4)(c4ccccc4)OC3=O)C2)ccc1O (stereo not given),0
10,CN(C)CCC(O)C=C(c1ccc(Cl)cc1)c1ccc(Cl)cc1 (stereo not given),33
11,CO/C(=C\C=C\c1cc2cc(Cl)c(Cl)cc2[nH]1)C(=O)NCCCN1CCN(c2ccncc2)CC1,12
12,Cl.c1ccc(COc2ccc(Nc3ncnc4cnc(-c5ccc(CN6CCCCC6)o5)cc34)cc2)cc1,0
13,CCOC(=O)c1cncc(/C=C/c2cc(C)cnc2N)c1,4
14,CC(C)CCNc1nc2ccccc2nc1Nc1cccc(C(F)(F)F)c1,12
15,CC(C)COc1ccc(Cl)cc1Cc1ccc(-c2nc3cc(CCN4CCCC4)ccc3[nH]2)o1.Cl,34
16,CC(=O)Nc1ccc(C(=O)NC2CCN(c3ccnc4cc(Cl)ccc34)CC2)cc1.O=C(O)C(F)(F)F,5
17,COc1ccc(Nc2cc(C)nc(NCc3ccc4c(c3)OCO4)n2)cc1,26
18,CC(C)(C)C1CC(=O)CC2C(=O)N(C3CCCCC3)C(=O)C21 (stereo not given),0
19,CCc1ccc(NC(=O)c2ccc(CN3CCCN(Cc4cccc(O)c4)CC3)cc2)cc1.O=C(O)C(F)(F)F,51
20,O=C(Nc1ccsc1)Nc1cccc(-c2cccc(-c3nc4ccccc4[nH]3)c2)c1,61

row,Structure (SMILES),Inhibition [%]
1,Nc1nc(N)c2c(Cc3ccc(Br)cc3)cccc2n1,28
2,CN1CCCC1CCNCc1cccc(-c2cnc(N(C)C3CCCCC3)nc2)c1 (stereo not given),98
3,CCCCN(Cc1cc(Cl)c(OCC)c(OC)c1)c1ccc(C(O)(C(F)(F)F)C(F)(F)F)cc1.O=C(O)C(F)(F)F,5
4,COc1ccc2nccc([C@@H](O)CN3CCC(NCc4cc5c(Cl)cccc5[nH]4)CC3)c2c1.O=C(O)C(=O)O,40
5,Cc1cccc2nc(-c3ccc(-c4cccc(NC(=O)Nc5ccc(F)c(F)c5F)c4)cc3)[nH]c12,40
6,Cc1ccc(CON2C(N)=NC(N)=NC2(C)C)c(Cl)c1.Cc1ccc(CON2C(N)=NC(N)=NC2(C)C)cc1Cl,67
7,COc1ccc(CC2(c3ccc(F)cc3)N=C(N)N(CCCc3cccnc3)C2=O)cc1.O=C(O)C(F)(F)F (stereo not given),12
8,Cc1cc(N[C@@H](Cc2ccccc2)C(=O)NC2CCCC2)nc(NCc2ccccc2C)n1.O=C(O)C(F)(F)F,2
9,CC(=O)Nc1cccc(-c2cnc(N)c3cc(-c4ccc5c(c4)OCO5)ccc23)c1,100
10,Cc1cc(N[C@@H](Cc2ccccc2)C(=O)NCCOc2ccccc2)nc(NCCc2ccccn2)n1.O=C(O)C(F)(F)F,12
11,N#Cc1ccc(N2CCN(C(=O)c3cccc(-c4noc(C(F)(F)F)n4)c3)CC2)nc1,18
12,C/C=C/COc1ccc2ccccc2c1CNCCCCCCCCNCc1c(OC/C=C/C)ccc2ccccc12.CS(=O)(=O)O.O,100
13,COc1ccc(Cn2c(Nc3cccc(C(F)(F)F)c3)nc3cc(C(=O)NCCCN(C)C)ccc32)cc1Cl,15
14,COc1ccc(O)c(C(=O)c2cc(C(=O)NC3CCCCC3)c(=O)n(C3CCCCC3)c2)c1,8
15,CON(C)C(=O)[C@@H](CCCCNC(=O)OCc1ccccc1)NC(=O)OC(C)(C)C,5
16,CC1CCCN(Cc2c(O)ccc3c(O)c(-c4nc5ccccc5s4)c(=N)oc23)C1 (stereo not given),20
17,O=C(NCCc1ccccc1)N(Cc1cccc(-c2ccc(CNC3CCCC3)cc2)c1)C1CCN(Cc2ccccc2)CC1.O=C(O)C(F)(F)F,36
18,CSc1ccc(CN2CCC(CNC(=O)c3cc(-c4ccccc4F)cs3)C2)cc1.O=C(O)C(F)(F)F (stereo not given),32
19,O=C(NCc1cccs1)[C@H](Cc1ccccc1)Nc1ccnc(NCCc2ccc(F)cc2)n1.O=C(O)C(F)(F)F,1
20,COc1ccc2ccc(F)c(CCN3CCC(NCc4cc5c(cn4)OCCO5)CC3)c2n1.Cl,15

# — ChEMBL document CHEMBL1157539, “Thousands of chemical starting points for antimalarial lead identification” (Nature, 2010)
